Holding throughout (design): species or system human, MV4-11 + K-562 + COLO205 + SK-N-BE2 + OVCAR-8
The subject of one test is NEK1. The note with it: read-out: apparent Kd; compound concentrations: 100 nM and 1000 nM (sheet 'Samples'), CATDS: 0.147931725525974; n = 1.
The next test has as its system PHKG2. The following applies: read-out: apparent Kd; compound concentrations: 100 nM and 1000 nM (sheet 'Samples'), CATDS: 8.5402919050668602E-3; n = 1.
The next test deals with PRKACA. The note with it: read-out: apparent Kd; compound concentrations: 100 nM and 1000 nM (sheet 'Samples'), CATDS: 7.7130843989671599E-3; n = 1.
The test system of another test is NCL. The note with it: read-out: apparent Kd; compound concentrations: 100 nM and 1000 nM (sheet 'Samples'), CATDS: 1.71627638164802E-2; n = 1.
A further test has as its system CDK10. The note with it: read-out: apparent Kd, n = 1.
Another test deals with CDK12. The following applies: read-out: apparent Kd; compound concentrations:100 nM and 1000 nM (sheet 'Samples'); n = 1.
A further test deals with CDK13. The following applies: read-out: apparent Kd, n = 1.
The test system of another test is IRAK1. The note with it: read-out: apparent Kd, n = 1.
The next test relates to DCK. The following applies: read-out: apparent Kd, n = 1.
For another test, the system named is PRKCI. The following applies: read-out: apparent Kd, n = 1.
The next test concerns TUBB6. The following applies: read-out: apparent Kd, n = 1.
The test system of another test is SLC25A6;SLC25A4. The following applies: read-out: apparent Kd, n = 1.
The subject of the next test is CSNK1G3. The following applies: read-out: apparent Kd; compound concentrations:100 nM and 1000 nM (sheet 'Samples'); n = 1.
The test system of the next test is PI4KA. The following applies: read-out: apparent Kd; compound concentrations:100 nM and 1000 nM (sheet 'Samples'); n = 1.
In the next test the test system is CAMK4. The following applies: read-out: apparent Kd, n = 1.
The next test relates to PKM. The note with it: read-out: apparent Kd, compound concentrations: 100 nM and 1000 nM (sheet 'Samples'), n = 1.
The next test concerns DHCR24. The note with it: read-out: apparent Kd, n = 1.
For the next test, the system named is PSMC3. The following applies: read-out: apparent Kd, n = 1.
In the next test the test system is EPHA7. The note with it: read-out: apparent Kd; compound concentrations:100 nM and 1000 nM (sheet 'Samples'); n = 1.
The test system of another test is CAMK2D. The following applies: read-out: apparent Kd, n = 1.
Where [1] appears, read: compound concentrations:100 nM and 1000 nM (sheet 'Samples').

Like-named read-outs stand apart in the source and are kept apart here.

As for `COc1cc(Nc2nccc(N3CCC(NC(=O)c4cccc(C#N)c4)C3)n2)cc(OC)c1OC` (stereo not drawn) [GSK1379751A], the potency estimated from few doses with NEK1 is 1860 nM.

For the compound `O=C1N=C(NCc2cccs2)SC1Cc1ccc2ncccc2c1` (stereo not drawn) [RO4629078-000], the potency estimated from few doses with PHKG2 is 1040 nM; with PRKACA it was 1470 nM. Take `Cl.Cl.Cl.c1ccc(Oc2ccc(Nc3ccnc4cc(-c5ccc(CN6CCNCC6)o5)ccc34)cc2)nc1.c1ccc(Oc2ccc(Nc3ccnc4cc(-c5ccc(CN6CCNCC6)o5)ccc34)cc2)nc1` [GW567142A]: the potency estimated from few doses with NCL was 1970 nM. As for `N#Cc1cccc(Nc2nccc(-c3cnn4ncccc34)n2)c1` [GW778894X], the potency estimated from few doses was 405 nM in the test with CDK10 (setting [1]), 541 nM in the test on CDK12, 1160 nM in the test with CDK13 (setting [1]) and 896 nM in the test on IRAK1 (setting [1]).

On to `O=S(=O)(CCOCc1ccc(-c2ccc3ncnc(Nc4ccc(OCc5cccc(F)c5)c(Cl)c4)c3c2)o1)c1ccccc1` [GW615311X], for which the potency estimated from few doses is 2110 nM in the test on DCK (compound concentrations: 100 nM and 1000 nM (sheet 'Samples'), CATDS: 2.31641141582303E-2); 2160 nM in the test on PRKCI (compound concentrations: 100 nM and 1000 nM (sheet 'Samples'), CATDS: 2.29472037028754E-2); 1500 nM in the test on TUBB6 (compound concentrations: 100 nM and 1000 nM (sheet 'Samples'), CATDS: 2.6696132806602001E-2). As for `O=S(=O)(c1ccc(-c2ccnc3[nH]ccc23)cc1)N1CCCC1` [GSK846226A], the potency estimated from few doses in the test on SLC25A6;SLC25A4 (setting [1]) is 2020 nM. Regarding `Nc1nc(N)c2nc(-c3ccccc3)[nH]c2n1` [SKF-12778], the potency estimated from few doses in the test with CSNK1G3 is 1180 nM; in the test on DCK (setting [1]), 1720 nM; with PI4KA it was 1400 nM; with TUBB6 (setting [1]), 1770 nM. As for `CN1CCN(Cc2ccc(-c3ccc4c(Nc5ccc(Oc6ccccn6)cc5)ccnc4c3)o2)CC1` [GW567140X], the potency estimated from few doses with CAMK4 (compound concentrations: 100 nM and 1000 nM (sheet 'Samples'), CATDS: 3.2094924147275203E-2) was 2000 nM; in the test on PKM (CATDS: 3.4326075880393901E-2), 1520 nM. For `CN1CCN(Cc2ccc(NC(=O)Nc3ccc(N(C)c4ccnc(Nc5ccc(CS(C)(=O)=O)cc5)n4)cc3)cc2)CC1.Cl` [GW827654A], the potency estimated from few doses with CDK10 (compound concentrations: 100 nM and 1000 nM (sheet 'Samples'), CATDS: 3.5844771224848297E-2) was 1570 nM. In the case of `Fc1ccc(-c2c(-c3ccncc3)[nH]c3nccnc23)cc1` [RO1155697-000], the potency estimated from few doses in the test with CAMK4 (setting [1]) is 1550 nM.

Consider `CNC(=O)c1ccccc1Nc1nc(Nc2cccc(CS(C)(=O)=O)c2)ncc1C.O=CO` [GSK1520489A], for which the potency estimated from few doses in the test with IRAK1 (compound concentrations: 100 nM and 1000 nM (sheet 'Samples'), CATDS: 1.0270392688251299E-2) is 1150 nM. Consider `CC(=O)c1c(-c2ccncc2)[nH]c(-c2ccncc2)c1C` [GW493036X], for which the potency estimated from few doses with CSNK1G3 was 842 nM; in the test on DHCR24 (setting [1]), 1240 nM.

For `COc1ccc(C2=C(Nc3cccc(O)c3)C(=O)NC2=O)cc1` [SB-390766], in the test on PI4KA, the potency estimated from few doses is 1330 nM. As to `CCCCCNC(=O)[C@@H]1CCCN2C(=O)CC[C@H](NC(=O)[C@H](Cc3ccc(OP(=O)(O)O)cc3)NC(C)=O)C(=O)N12` [RO0324694-000], the potency estimated from few doses in the test with PSMC3 (setting [1]) was 1910 nM. Regarding `Cc1ccc(-n2nc(C(C)(C)C)cc2NC(=O)Nc2ccc(OCCN3CCOCC3)cc2)cc1` [BIRB0876BS], the potency estimated from few doses in the test on EPHA7 was 1830 nM. `Cc1[nH]nc2c1N=C(c1ccccc1Cl)c1cc([N+](=O)[O-])ccc1N2` [RO0274406-000]: in the test with PKM (CATDS: 7.8896221929170104E-2), the potency estimated from few doses is 922 nM. With `COc1ccc(-c2nn3ncccc3c2-c2ccnc(Nc3ccc4c(c3)OCCO4)n2)cc1` [GW827106X], in the test with CDK13 (compound concentrations: 100 nM and 1000 nM (sheet 'Samples'), CATDS: 4.6663696277222499E-2), the potency estimated from few doses was 1770 nM. Take `Nc1c(C(=O)c2ccccc2)cnn1-c1ccc(F)cc1` [RO1151246-000]: the potency estimated from few doses in the test with PRKCI (setting [1]) was 2030 nM. On to `Cn1cc(C2=C(c3ccccc3[N+](=O)[O-])C(=O)NC2=O)c2ccccc21` [RO0317753-000], for which the potency estimated from few doses with CAMK2D (compound concentrations: 100 nM and 1000 nM (sheet 'Samples'), CATDS: 9.7402766920506798E-2) is 597 nM. On to `Fc1cccc(COc2ccc(Nc3ncncc3C#Cc3ccccc3)cc2Cl)c1` [GW651576X], for which the potency estimated from few doses in the test on PSMC3 (compound concentrations: 100 nM and 1000 nM (sheet 'Samples'), CATDS: 4.80880541633023E-2) was 1950 nM. As for `COc1cc(F)c(F)c(F)c1C(=O)c1cnc(NC2CCN(S(C)(=O)=O)CC2)nc1N` [RO4600703-000], the potency estimated from few doses with CDK12 is 2300 nM. In the case of `COc1ccc(Nc2nccc(N3CCC(NC(=O)Nc4cccc(OC)c4)C3)n2)cc1` (stereo not drawn) [GSK1379742A], the potency estimated from few doses in the test on DHCR24 (compound concentrations: 100 nM and 1000 nM (sheet 'Samples'), CATDS: 0.157459675408709) is 1060 nM. With `Cl.Oc1ccc2ncnc(Nc3ccc(OCc4ccccc4)cc3)c2c1` [GI262866A], the potency estimated from few doses with CAMK2D (setting [1]) was 388 nM. `NC(=O)c1cccnc1COc1cc(-c2ccc(N3CCOCC3)nc2)cc2ncccc12` [BI01125081]: the potency estimated from few doses with EPHA7 is 1500 nM. Regarding `COc1cccc(C2=C(c3cn(C)c4c(C)cccc34)C(=O)NC2=O)c1` [RO3301012-000], the potency estimated from few doses with SLC25A6;SLC25A4 (compound concentrations: 100 nM and 1000 nM (sheet 'Samples'), CATDS: 9.9606855520270293E-2) is 1850 nM.

These data come from article PMC11062922 (Nature Chemical Biology, 2023).
